This is an account of results in PubChem BioAssay.

Each structure is given as a SMILES string. The source made the active and inactive calls.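 The calls were made as follows, unless noted: active = compound raises insulin release from rat beta cells at 5 mM glucose, no numeric limit stated; inactive = the rest.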

The nature of test [1]: stimulators of nuclear beta-catenin in C2C12, primary screen, imaging, WNT3A-conditioned medium, mouse C2C12, NPC library (AID 1117326; in the data active = nuclear beta-catenin stimulation mostly above about 4.2%, no sharp cut-off; inactive = mostly below about 10%). To be noted: stronger effect = higher value.
Test [2] can be described thus: stimulators of insulin release from INS-1E, primary screen, cell-based, 5 mM glucose, NPC library (AID 1117329). To be noted: rat INS-1E insulin secretion, at 10 µM, stronger effect = higher value.
A short description of test [3]: growth inhibition of GSK3B-pretreated HCT116 cells – cell-based, CellTiter-Glo, 0.2 to 20 µM (AID 1117336;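 active = compounds lowering colon cancer cell viability after pretreatment blocking the GSK3B kinase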). The conditions noted are these: HCT116 viability after GSK3B inhibitor, at 20 µM, stronger effect = higher value. (Cellular ATP, detected with luciferase, serves as a proxy for viable cell number.)
Test [4] in a line: inhibition of endothelial tube formation, primary screen, imaging, VEGF stimulated, CD31 staining, tube area, NPC library (AID 1117340;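 active = compound that reduces growth-factor-driven endothelial tube area in a mixed cell culture, no cutoff stated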). To be noted: VEGF-stimulated ADSC/ECFC co-culture, at 10 µM, stronger effect = higher value.
Test [5] is described as follows: glucagon-like peptide 1 release enhancers, primary assay, NCI-H716 cell line, NPC library (AID 1117341;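 active = compound raises GLP1 secretion from the human gut endocrine cells, with no numeric limit stated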). The conditions noted are these: NCI-H716 cells, at 10 µM, stronger effect = higher value.
The nature of test [6]: HCT116 colon cancer cell growth inhibition, primary screen, CellTiter-Glo luminescence, NPC library (AID 1117342;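 active = compounds that lower survival of HCT116 colon cancer cells in the luminescence readout, no numeric limit stated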). The conditions noted are these: at 20 µM (top of the series).
Test [7] in a line: CellTiter-Glo luminescent readout of SW480 viability loss, NPC library primary (AID 1117343;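 active = compounds that lower viability of the colon cancer cells in the luminescence readout, with no numeric limit stated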). To be noted: CellTiter-Glo luminescence; at 20 µM (top of the series) unless noted.
Test [8] can be described thus: decreased DLD-1 cellular survival, CellTiter-Glo luminescent readout, NPC compound collection, primary HTS (AID 1117346;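 active = compounds that lower survival of DLD-1 colon cancer cells in the luminescence readout, no cutoff given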). The conditions noted are these: DLD-1 viability, CellTiter-Glo luminescence; at 20 µM (top of the series).
Test [9] can be described thus: differential killing of epithelial or mesenchymal cells, primary screen, imaging, PC-3E GFP, TEM4-18 mCherry, co-culture (AID 1345086;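 active = compounds killing one labelled cell type while sparing the other, by normalised counts and ratio limits, not self-fluorescent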;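 as to all read-outs here: cells exposed to compound for 72 h before imaging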;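 as to red/green cell ratio (normalised): normalised mesenchymal count divided by normalised epithelial count so high means epithelial killing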). The conditions noted are these: imaging cell counts, at 1 µM; for red/green cell ratio (normalised): actives lie on both sides, counts scaled to control wells, 1 = unselective.
A short description of test [10]: sensitizers of A549 cells to miR-34 induction, primary screen, imaging, A549 dox-inducible miR-34, nuclei and caspase counts (AID 1347080;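 active = compounds whose cell count with miR-34 switched on is under 0.7 times the count with it off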). The conditions noted are these: A549 miR-34 inducible, Hoechst nuclei count, 48 h.
Test [11] has as its target NAD(+) hydrolase SARM1 (Homo sapiens) (UniProt Q6SZW1). Put plainly: SARM1 TIR NADase inhibitors, cell lysate, NAD-Glo luminescence (AID 1508614;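 active = compound whose remaining NAD level is above about 45 nM, limit read from the data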;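 also: higher remaining NAD means stronger inhibition of SARM1 NADase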). To be noted: SAM-TIR HEK293T lysate NADase, at 1 µM, stronger effect = higher value.
[12] abbreviates: measured here: epithelial PC-3E GFP cell survival.
The mark [13] stands for this setting: measured here: mesenchymal TEM4-18 mCherry cell survival.
Where [14] appears, read: stronger effect = lower value, cell number ratio, induced over uninduced.
[15] abbreviates: measured here: relative caspase fold change +Dox/-Dox.
Setting [16] is: measured here: total cells with miR-34 induction, stronger effect = lower value.
The mark [17] stands for this setting: measured here: total cells without miR-34 induction.

Sequence of NAD(+) hydrolase SARM1 (Homo sapiens) (Q6SZW1 whole entry, looked up): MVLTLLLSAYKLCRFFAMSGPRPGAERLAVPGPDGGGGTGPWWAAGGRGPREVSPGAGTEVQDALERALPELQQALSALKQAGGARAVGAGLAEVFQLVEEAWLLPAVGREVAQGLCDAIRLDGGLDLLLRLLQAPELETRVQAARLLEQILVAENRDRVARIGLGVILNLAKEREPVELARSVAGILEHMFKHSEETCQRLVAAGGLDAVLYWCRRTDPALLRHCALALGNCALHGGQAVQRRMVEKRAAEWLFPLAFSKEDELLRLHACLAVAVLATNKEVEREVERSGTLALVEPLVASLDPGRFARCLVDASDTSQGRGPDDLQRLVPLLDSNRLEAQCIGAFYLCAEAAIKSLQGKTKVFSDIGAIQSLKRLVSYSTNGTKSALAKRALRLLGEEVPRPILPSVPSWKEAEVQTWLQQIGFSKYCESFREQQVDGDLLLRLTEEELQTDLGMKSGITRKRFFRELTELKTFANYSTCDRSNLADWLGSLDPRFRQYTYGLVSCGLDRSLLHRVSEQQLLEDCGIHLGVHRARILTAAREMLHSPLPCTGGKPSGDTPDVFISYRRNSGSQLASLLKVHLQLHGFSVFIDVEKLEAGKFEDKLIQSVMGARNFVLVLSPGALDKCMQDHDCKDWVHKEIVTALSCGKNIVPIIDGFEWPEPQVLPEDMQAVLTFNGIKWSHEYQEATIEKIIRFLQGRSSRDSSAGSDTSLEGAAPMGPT

For the compound `CC(O)C(=O)O` (stereo not drawn), the nuclear beta-catenin stimulation in test [1] (at 10 µM) was 2.5% (inactive); in test [1] (stimulation, at 2 µM), 3%. Moreover, in test [2], the insulin secretion stimulation is -0.6% (inactive). Moreover, in [3], the viability decrease was -5.3% (inactive). Moreover, the tube area decrease in [4] is 8.4% (inactive). Besides, the GLP1 secretion stimulation in test [5] is 3.4% (inactive). In test [6], the inhibition of viability was 2.73% (inactive). Besides, the figures for the viability decrease (inhibition) in test [7] and in [8] were -11.7% (inactive) and -8.5% (inactive), respectively. Moreover, in [9], the red/green cell ratio (normalised) is 1.08 (inactive). Also, the normalised cell number in [9] (setting [12]) amounted to 1.05; in test [9] (setting [13]), 1.14. The fold change in test [10] (setting [14]) was 0.885 (inactive); in test [10] (setting [15]), 0.852. The cell count in test [10] (setting [16]) was found to be 8900; in [10] (setting [17]) it was 10100. Moreover, in test [11], the remaining NAD was 10 nM (inactive).

On to `NS(=O)(=O)c1ccc(C(=O)O)cc1`, for which the nuclear beta-catenin stimulation was 1.5% (inactive) in test [1] (at 10 µM) and 1.6% in [1] (stimulation, at 2 µM). Further, the insulin secretion stimulation in test [2] is -0.4% (inactive). Further, the viability decrease in test [3] was 15.4% (inactive). In test [4], the tube area decrease was -32.8% (inactive). For the same compound, the GLP1 secretion stimulation in [5] is 2.9% (inactive). Further, in test [6], the inhibition of viability was -10.4% (inactive). Moreover, the viability decrease (inhibition) in test [7] is 21.5% (inactive); in test [8], 3.9% (inactive). Also, the red/green cell ratio (normalised) in [9] is 0.82 (inactive). The normalised cell number in [9] (setting [12]) amounted to 1.25; in [9] (setting [13]) it was 1.03. Besides, the fold change was 0.907 (inactive) in [10] (setting [14]) and 1.07 in test [10] (setting [15]). Besides, the cell count in test [10] (setting [16]) amounted to 8630; in [10] (setting [17]) it was 9520. Further, in test [11], the remaining NAD was 10 nM (inactive).

Turning to `CC(=O)Nc1ccc(C(=O)O)cc1`, the nuclear beta-catenin stimulation was -0.6% (inactive) in [1] (at 10 µM) and 0.4% in test [1] (stimulation, at 2 µM). In addition, the insulin secretion stimulation in test [2] is -1.8% (inactive). Further, the viability decrease in test [3] was -11.6% (inactive). For the same compound, the tube area decrease in test [4] is -12.7% (inactive). Moreover, the GLP1 secretion stimulation in [5] was -0.1% (inactive). In test [6], the inhibition of viability was -18.3% (inactive). Also, the viability decrease (inhibition) was 13.7% (inactive) in test [7] and 11.3% (inactive) in test [8]. The red/green cell ratio (normalised) in test [9] was 1.14 (inactive). Also, the normalised cell number is 0.87 in test [9] (setting [12]) and 0.99 in test [9] (setting [13]). The fold change in test [10] (setting [14]) was 0.937 (inactive); in [10] (setting [15]), 1.06. Moreover, the figures for the cell count in test [10] (setting [16]) and in test [10] (setting [17]) were 9250 and 9880, respectively. Further, the remaining NAD in [11] is 10 nM (inactive).

Regarding `CNC(=O)c1c(I)c(NC(C)=O)c(I)c(C(=O)O)c1I`, the nuclear beta-catenin stimulation in [1] (at 10 µM) was 0.7% (inactive); in test [1] (stimulation, at 2 µM), 0.8%. For the same compound, the insulin secretion stimulation in test [2] was 0.9% (inactive). Besides, the viability decrease in test [3] was -4.1% (inactive). Besides, the tube area decrease in [4] is 4.3% (inactive). The GLP1 secretion stimulation in [5] is 0.4% (inactive). The inhibition of viability in test [6] was 13.4% (inactive). The viability decrease (inhibition) was 0.4% (inactive) in test [7] and -2.95% (inactive) in test [8]. In [9], the red/green cell ratio (normalised) is 0.78 (inactive). In addition, the normalised cell number was 1.25 in [9] (setting [12]) and 0.97 in [9] (setting [13]). Moreover, the results for the fold change in [10] (setting [14]) and in test [10] (setting [15]) were 0.982 (inactive) and 0.852, respectively. Besides, the cell count stood at 9390 in test [10] (setting [16]) and 9560 in test [10] (setting [17]). Besides, the remaining NAD in test [11] was 10 nM (inactive).
